The list is not random: actives were taken first. Their share in the collection is about 6.3%.
A340 absorber: compound absorbs light at 340 nm; compound absorbance at 340 nm, fold over control; fold change at 10 µM; 65,000 tested, under 10 active;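 active means at 10 µM dose, initial 340 nm absorbance at least 2 fold that of control wells; inactive means change under 2 fold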;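 further: initial absorbance extrapolated from kinetic A340 decline of NADH oxidation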
PMK inhibit: S. pneumoniae PMK inhibition; purified PMK, PK/LDH-coupled NADH absorbance 340 nm; inhibition, % at 10 µM; actives 0.49% (n = 65,000); AID 539;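 active means top-ranked compounds by inhibition in the single 10 µM screen, taking a fixed number of the strongest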;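 further: 0% = full reaction with DMSO carrier and 100% = background rate without enzyme reaction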
Autofluor 339: intrinsic fluorescence of library compounds, ex339/em460 – biochemical, MLSMR library, data from DPM-DC assay, artefact control, profiling panel; compound autofluorescence, ex339/em460 nm, NADH buffer; active compounds read high; 1 = no-compound wells, NADH background; fluorescence fold increase at 10 µM; actives 5.5% (n = 65,000); AID 709;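 active means at 10 µM, mean starting fluorescence two-fold or more over control wells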;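 further: signal is the first read of a kinetic run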
NADH enzymes: inhibition of NAD/NADH coupling enzymes, library profiling; IC50, µM (titrated, usually from 10 µM), for inactives: at the top dose inhibition; coupled PK/LDH NADH assays, four targets; AID 774; actives 0.02% (n = 65,000);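 active means single-dose screening hits from any of four coupled enzyme assays that gave an IC50 when retested across doses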;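 further: the DPM-DC format reads NADH fluorescence rather than 340 nm absorbance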
Spn MK inh: blocks S. pneumoniae mevalonate kinase; actives 0.48% (n = 65,000); purified MK, PK/LDH-coupled NADH absorbance 340 nm; inhibition, % at 10 µM;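 active means ranked among the strongest by inhibition in the single 10 µM screen, a fixed top-ranked set picked for dose follow-up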
DPM-DC inhibit: S. pneumoniae DPM-DC inhibition; purified DPM-DC, PK/LDH coupled NADH fluorescence; calls only at 10 µM; actives 0.49% (n = 65,000);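 active means the 320 compounds with the highest percent inhibition in the single-dose primary screen, excluding strongly autofluorescent ones, cut at about 32% in these data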;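 further: kinetic rate of NADH fluorescence loss reporting ADP formed by the decarboxylase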
* = called active by the depositor; i = inactive; . = no result shown.

SMILES | A340 absorber | PMK inhibit | Autofluor 339 | NADH enzymes | Spn MK inh | DPM-DC inhibit
COc1ccc2c(-c3cccnc3)cc(=O)[nH]c2c1 | 1.02 | 11.0 | 2.13* | 6.0% | 3.0 | i
O=C(CCCCCn1c(=O)[nH]c2ccccc2c1=O)NCCCN1CCN(c2ccccc2F)CC1 | 0.99 | 5.0 | 1.09 | 3.0% | 4.0 | i
COc1ccc(CN2C(=O)c3cccnc3C2Nc2cc(Cl)c(OC)cc2OC)cc1 (configuration not stated) | 1.06 | 15.0 | 1.08 | 24.0% | 57.0* | i
COC(=O)C1=C(C)NC(C)=C(C(=O)OC)C1c1cc2ccc(C)cc2[nH]c1=O | 1.08 | 6.0 | 2.25* | 8.0% | 5.0 | i
CCN(CC)c1ccc(-c2nc3cnccc3n2C)cc1 | 1.24 | 17.0 | 2.51* | 18.0% | 7.0 | i
CCOc1cc(-c2cc(-c3ccc(N)cc3)nc(N)c2C#N)ccc1O | 1.07 | 5.0 | 3.56* | 9.0% | 12.0 | .
Cc1cc(C)c2nc(-c3ccccn3)cc(C(=O)NCc3ccco3)c2c1 | 1.09 | 7.0 | 3.64* | 4.0% | 1.0 | .
COc1cc(OC)cc(-n2c3nc4ccccc4nc3c3c(=O)n(CC4CCCO4)cnc32)c1 (configuration not stated) | 1.08 | 10.0 | 1.27 | 7.0% | 11.0 | i
CN(CCc1ccccn1)C(=O)Nc1ccc(F)cc1 | 1.07 | 17.0 | 1 | 8.0% | 8.0 | i
COc1ccc(OCC(=O)N2CCN(c3nnc(-c4ccccc4)c4ccccc34)CC2)cc1 | 1.06 | 26.0* | 1.13 | 9.0% | 1.0 | i
O=C(NC1(C(F)(F)F)NC(=O)N(CC2CCCCC2)C1=O)c1ccco1 (configuration not stated) | 1.04 | 10.0 | 1.09 | 7.0% | 10.0 | i
Cc1ccc(C(=O)NCCN(C)C)c(C)c1 | 1.03 | 0.0 | 1.06 | 2.0% | 5.0 | i
Cn1c(=O)c2ncn(CC(=O)Nc3ccc4oc(-c5cccc6ccccc56)nc4c3)c2n(C)c1=O | 1.1 | 3.0 | 3.69* | 6.0% | 8.0 | .
CCCOc1cccc(C2C(C(=O)c3ccc(C)o3)=C(O)C(=O)N2CCCN(C)C)c1 (configuration not stated) | 1.02 | 8.0 | 1.05 | 3.0% | 0.0 | i
CC(=O)Nc1c(C#N)c(C(C)(C)C)cn1C | 1.01 | 7.0 | 1.1 | 5.0% | 7.0 | i
CC(C)C1Cc2[nH]c(=O)c(C(=O)O)cc2CO1 (configuration not stated) | 1.04 | 0.0 | 1.89 | 6.0% | 10.0 | i
O=[n+]1cc(-c2ccc(F)cc2)n([O-])c2c1CCC2 | 1 | 18.0 | 1.04 | 4.0% | 0.0 | i
O=c1c2ccccc2nnn1CSc1nnc2sc3ccccc3n12 | 0.98 | 12.0 | 1.01 | 4.0% | 2.0 | i
CCC(=O)Nc1c(C#N)c2nc3ccccc3nc2n1C1CCCCC1 | 1.07 | 9.0 | 2.28* | 9.0% | . | .
CC1(C)Cc2ccccc2C(N)=C1C#N | 1.02 | 0.0 | 1 | 1.0% | 3.0 | i
CC(C)CC(=O)Nc1ccc2oc(-c3ccncc3)nc2c1 | 1.04 | 16.0 | 3.72* | 11.0% | 6.0 | .
O=C(Cn1c(=O)oc2ccccc21)N1CCCCC1 | 1.02 | 0.0 | 1.1 | 3.0% | 8.0 | i
O=C(O)COc1ccc2nsnc2c1Cl | 1.03 | 10.0 | 3.73* | 10.0% | 9.0 | .

Screening data (PubChem)
